High-throughput results as filed in PubChem BioAssay.
A selection: hits, their analogues and other compounds. The true share with any hit is near 2.4%.
Platelet DG rel: modulates dense granule release in human platelets | actives 0.22% (n = 300,000) | AID 1663 | inhibition, %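 (compounds screened at 7.5 µM in platelet-rich plasma)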 | human platelet-rich plasma, SFLLRN dense granule ATP release, luminescence;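 active = mean replicate score, as percent of positive control, at or above 50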
SENP8 block-1: inhibitors of human SENP8 protease | inhibition, % at 10 µM | purified SENP8, Z-RLRGG-aminoluciferin cleavage, luminescence | Q96LD8 | actives 1.2% (n = 330,000); in the data active = inhibition above about 50%
Target sequence (Q96LD8 whole entry, looked up): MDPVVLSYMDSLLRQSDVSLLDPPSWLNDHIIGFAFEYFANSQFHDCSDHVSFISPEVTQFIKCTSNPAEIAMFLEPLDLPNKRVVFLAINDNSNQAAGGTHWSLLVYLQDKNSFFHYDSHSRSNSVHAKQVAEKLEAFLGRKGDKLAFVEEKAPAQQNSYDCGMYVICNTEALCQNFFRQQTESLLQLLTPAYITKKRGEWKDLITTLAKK
SENP7 inh: blocks the human protease SENP7; Q9BQF6; actives 1.5% (n = 330,000); inhibition, % at 5 µM; recombinant SENP7, Z-RLRGG-aminoluciferin luminescence, 40 min;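 active = inhibition above about 50% at the single test dose, limit read from the data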
Target sequence (Q9BQF6 706-1050 limits assumed): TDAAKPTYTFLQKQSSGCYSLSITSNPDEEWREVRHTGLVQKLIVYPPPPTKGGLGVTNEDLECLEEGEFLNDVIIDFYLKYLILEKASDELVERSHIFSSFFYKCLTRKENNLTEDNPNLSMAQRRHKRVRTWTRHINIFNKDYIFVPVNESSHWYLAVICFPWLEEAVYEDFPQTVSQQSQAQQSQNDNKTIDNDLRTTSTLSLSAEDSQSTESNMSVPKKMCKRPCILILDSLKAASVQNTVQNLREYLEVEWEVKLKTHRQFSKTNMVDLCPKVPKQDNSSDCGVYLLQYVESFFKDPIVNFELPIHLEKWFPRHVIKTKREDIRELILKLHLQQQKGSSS
SENP6 block: inhibitors of human SENP6 protease; Q9GZR1; Recombinant SENP6 catalytic domain, aminoluciferin luminescence; inhibition, % at 10 µM; actives 1.8% (n = 330,000);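 active = inhibition above about 50% at the single tested dose, limit read from the data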
SENP8 block-2: inhibitors of human SENP8 protease. actives 0.64% (n = 360,000). inhibition, % at 20 µM. recombinant SENP8, Nedd8 substrate fluorescence; in the data active = inhibition mostly above about 40%, no sharp cut-off; inactive = mostly below about 27%
SENP8 conf: confirmation of human SENP8 protease inhibitors | shares compounds with SENP7 inh | Recombinant SENP8, Z-RLRGG-aminoluciferin luminescence, 60 min | inhibition, % at 12.5 µM | actives 40% (n = 6,200) | AID 488912;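 active = mean inhibition across replicates above about 50%, limit read from the data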
SENP6 confirm: human SENP6 inhibition, confirmed; inhibition, % at 12.5 µM; shares compounds with SENP7 inh; AID 488915; actives 58% (n = 6,200); recombinant SENP6, Z-RLRGG-aminoluciferin luminescence
SENP7 conf: confirmation of human SENP7 protease inhibitors | shares compounds with SENP7 inh | recombinant SENP7, Z-RLRGG-aminoluciferin luminescence, 40 min | inhibition, % at 12.5 µM | actives 69% (n = 6,200) | AID 488917
Casp3 select: inhibits human caspase-3 in SENP selectivity test; inhibition, % at 12.5 µM; shares compounds with SENP7 inh; purified caspase-3, Z-DEVD-aminoluciferin luminescence, 60 min; actives 60% (n = 6,200);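 active = mean inhibition above about 50%, limit read from the data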
Luc interf: interferes with luciferase luminescence in SENP counter-screen. AID 488919. actives 39% (n = 6,200). Pre-incubated SENP8/Z-RLRGG-aminoluciferin, luciferase luminescence interference. shares compounds with SENP7 inh. inhibition, % at 12.5 µM;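 active = mean inhibition above about 50% when retested at one dose, limit read from the data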
Of the large screens only hits and unclear results are named; the others gave an inactive call (follow-up assays come after a bar, where shown).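 The calls were made as follows, unless noted: active = mean inhibition above about 50% in the one-dose retest (limit read from the data); inactive = the rest.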

CC(CC(=O)NC1CCCCC1)S(=O)(=O)c1ccc2c(c1)NC(=O)CO2 (centres undefined)	none
Cc1cccc(NC(=O)c2cc(-c3ccc(C)c(C)c3O)n[nH]2)c1	SENP7 inh 86 | SENP8 conf inactive | SENP6 confirm inactive | SENP7 conf 95 | Casp3 select 59 | Luc interf 54
O=C(Nc1ccc(Cl)cc1)Nc1ccccc1Sc1ncc([N+](=O)[O-])s1	SENP8 block-1 96.3, SENP7 inh 95.1, SENP6 block 99.2 | SENP8 conf 100.0 | SENP6 confirm 101.1 | SENP7 conf 104.0 | Casp3 select 99.8 | Luc interf inactive
CSc1ncccc1C(=O)OCc1ccc([N+](=O)[O-])cc1	none
COc1ccc(Nc2c([N+](=O)[O-])ccc3c2=NC2(CCCCC2)N=3)cc1	none
Clc1ccc(COn2nnc3ccccc32)c(Cl)c1	SENP6 block 60.0 | SENP8 conf inactive | SENP6 confirm inactive | SENP7 conf 76.6 | Casp3 select inactive | Luc interf inactive
Cc1nnc2n1CCCCC2	none
Cc1cccc(NC(=O)c2cccc(OC(=S)N3CCOCC3)c2)c1	none
CCN(C(=O)c1cccc(S(=O)(=O)N2CCCCC2)c1)C1CCS(=O)(=O)C1 (centres undefined)	none
CCCCOCCCNC(=O)CN1C(=O)c2ccccc2C1=O	SENP7 inh 88.0 | SENP8 conf inactive | SENP6 confirm inactive | SENP7 conf inactive | Casp3 select inactive | Luc interf inactive
O=c1oc(-c2cccs2)nc2sc3c(c12)CCCCC3	SENP6 block 55 | SENP8 conf inactive | SENP6 confirm inactive | SENP7 conf inactive | Casp3 select inactive | Luc interf inactive
N#CCOC(=O)[C@H](Cc1ccccc1)N1C(=O)c2ccccc2C1=O	none
O=C(CN1CCN(S(=O)(=O)c2ccc(Br)cc2)CC1)N/N=C/c1cccnc1	none
CNC(=O)COC(=O)/C=C/c1nc2ccccc2s1	none
O=C(N=Nc1c(O)[nH]c2ccccc12)c1cccs1	SENP8 block-1 67, SENP7 inh 82, SENP6 block 82 | SENP8 conf 52 | SENP6 confirm 80 | SENP7 conf 93 | Casp3 select 82 | Luc interf inactive
Cc1cccc(NC(=O)CC2Nc3cccc4cccc(c34)NC2=O)c1 (centres undefined)	SENP8 block-1 76.0, SENP7 inh 67.2, SENP6 block 83.3 | SENP8 conf inactive | SENP6 confirm inactive | SENP7 conf inactive | Casp3 select inactive | Luc interf inactive
O=C(Nc1cccc(-c2ccc(N3CCOCC3)nn2)c1)c1ccc([N+](=O)[O-])cc1	none
COc1ccc(/C(N)=N/OC(=O)Cc2cccs2)cc1	SENP6 block 51 | SENP8 conf inactive | SENP6 confirm inactive | SENP7 conf 67 | Casp3 select inactive | Luc interf inactive
Cc1c(C=O)c(Cl)n(C)c(=O)c1C#N	SENP7 inh 74 | SENP8 conf inactive | SENP6 confirm inactive | SENP7 conf inactive | Casp3 select inactive | Luc interf inactive
COC(=O)Oc1nsnc1N1CCOCC1	none
N#C/C(=C(/O)C(Cl)(Cl)Cl)c1nc2ccccc2[nH]1	SENP8 block-1 87, SENP7 inh 75, SENP6 block 96 | SENP8 conf 90 | SENP6 confirm 90 | SENP7 conf 100 | Casp3 select 91 | Luc interf 55
O=C(O)c1ccccc1Nc1ccc(OC(F)F)cc1	SENP8 block-1 55.2 | SENP8 conf 61.2 | SENP6 confirm 60.2 | SENP7 conf 80.4 | Casp3 select 65.6 | Luc interf 73.9
S=c1nccc(-c2ccc3c(c2)CCO3)[nH]1	none
COc1ccc(NC(=O)COc2nsnc2N2CCOCC2)c(OC)c1	none
COc1ccc(-c2nc3c(Br)c(N)c(Br)cc3o2)cc1	SENP7 inh 80 (no result: Platelet DG rel) | SENP8 conf inactive | SENP6 confirm inactive | SENP7 conf inactive | Casp3 select inactive | Luc interf inactive
O=C(Nc1ccccc1)Nc1cccc(Cl)c1	SENP7 inh 55.4, SENP6 block 59.7 | SENP8 conf 58.3 | SENP6 confirm 58.5 | SENP7 conf 85.9 | Casp3 select inactive | Luc interf 70.7
COc1ccc(NC(=O)C(c2ccc(C#N)cc2)n2c(=O)c(-c3cc4ccccc4[nH]3)nc3ccccc32)cc1 (centres undefined)	none (no result: Platelet DG rel, SENP8 block-1, SENP7 inh, SENP6 block)
CCSc1nnc(NC(=O)c2cccnc2Cl)s1	none
CN(c1ccc(C(=O)Nc2ccc3c(c2)OCCO3)cc1)S(C)(=O)=O	SENP6 block 57 | SENP8 conf 59 | SENP6 confirm 57 | SENP7 conf 85 | Casp3 select 82 | Luc interf 65
O=C(c1cc(-c2ccc(Cl)c(Cl)c2)on1)N1CCCCC1	SENP7 inh 57 | SENP8 conf inactive | SENP6 confirm inactive | SENP7 conf inactive | Casp3 select inactive | Luc interf inactive
N/C(=N\OC(=O)/C=C/c1ccccc1)c1ccccc1	SENP8 block-1 80, SENP6 block 90 | SENP8 conf 90 | SENP6 confirm 89 | SENP7 conf 99 | Casp3 select 90 | Luc interf 83
O=C(N/N=C/c1ccc(OC(=O)c2ccccc2Br)cc1)c1ccccn1	SENP7 inh 71 | SENP8 conf inactive | SENP6 confirm inactive | SENP7 conf inactive | Casp3 select inactive | Luc interf inactive
Cc1cc(/C=N/NC(=O)c2cccc([N+](=O)[O-])c2)c(C)n1-c1ccccc1	none
CCOC(=O)c1ccc(S(=O)(=O)NNC(=O)c2ccc3c(c2)nc(C)n3CC)cc1	none
CN(C(=O)CSc1nc2ccc(Cl)cc2[nH]1)C1CCS(=O)(=O)C1 (centres undefined)	none (no result: Platelet DG rel)
